Compound activity from PubChem.
Pf Dd2 inh: P. falciparum Dd2 growth inhibitors, primary screen, SYBR Green fluorescence, single dose replicates; AID 1159554, 2015; activity change, % at 10 µM; 94,000 compounds, 2.3% hits; 72 h; hits give low values; in the data active = activity change below about -80%; inconclusive = no clear call, values can overlap the other calls
C diff HTS: C. difficile growth inhibitors, primary screen, HTS. Clostridium difficile clinical isolate growth, OD600, 24 h; hits give low values. growth activity, negative = inhibition, % at 16 µg/mL (by protocol). 86,000 compounds, 0.25% hits. AID 1259249, 2017;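 active = mean growth activity at or below -80% and every replicate also at or below -80%; inconclusive = mean at or below -80% but some replicate above -80%; inactive = mean growth activity above -80%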;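 note: 0% = DMSO wells and -100% = levofloxacin 16 µg/mL wells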
T cruzi growth: T. cruzi intracellular proliferation inhibitors, primary screen, cell-based, beta-gal Tulahuen parasites, NIH3T3 host, luminescence | T. cruzi beta-gal in NIH3T3, GalScreen luminescence, 90 h | inhibition, % at 8.34 µM | 77,000 compounds, 5.9% hits | AID 624255, 2012;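 active = mean inhibition above about 93%, with at least 55% of replicates each passing it, limit read from the data, passing the limit was not always enough; inconclusive = only one of those two conditions holds; inactive = neither condition holds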
An asterisk follows results filed as active; ? = inconclusive; nt = no result given; ! = not active in a repeat. Sampled rows, rich in hits. Any-hit rate of the full collection: about 6.7%.

SMILES	Pf Dd2 inh	C diff HTS	T cruzi growth
CN(C)C(=O)c1cccc(-c2cccc(-c3nc(C(=O)NC4CCCCC4)cc4c3[C@H](CCO)N([S@@](=O)C(C)(C)C)C4)c2)c1	-84*	nt	78
C/C=C/c1ccc([C@H]2[C@@H](CO)N3CCCCN(C(=O)Nc4cc(F)ccc4F)C[C@@H]23)cc1	-32	1	94
CN(C[C@@H]1N[C@H](CO)[C@@H]1c1ccc(-c2ccccc2)cc1)C(=O)C1CCC1	-23	-4	nt
C[C@@H]1CCCCO[C@H](CN(C)S(=O)(=O)c2cn(C)cn2)[C@@H](C)CN([C@@H](C)CO)C(=O)c2cc(NC(=O)Nc3ccc(C(F)(F)F)cc3)ccc2O1	-73	3	17
C[C@@H]1CN([C@H](C)CO)C(=O)c2cc(Br)cnc2O[C@@H]1CN(C)C(=O)c1ccc(F)cc1	-3	-3	nt
O=C(C[C@H]1CC[C@@H]2[C@H](COC[C@H](O)CN2C(=O)Nc2ccc(C(F)(F)F)cc2)O1)NC1Cc2ccccc2C1	-14	-100*!	38
COc1ccc2c3c([nH]c2c1)[C@@H](CO)N(Cc1cccc(Cl)c1)CC31CCN(C(C)=O)CC1	-88*	7	nt
COc1cccc(CN(C)C[C@H]2OCc3cn(nn3)CCCC(=O)N([C@@H](C)CO)C[C@@H]2C)c1	-13	nt	-19
CCCC#Cc1ccc([C@H]2[C@@H](C#N)N(C(=O)C3CCOCC3)[C@H]2CO)cc1	-33	6	92
COc1ccc2c3c(n(C)c2c1)[C@@H](CO)NCC31CCN(Cc2ccccc2Cl)CC1	-88*	9	nt
COc1ccc2c3c([nH]c2c1)[C@@H](CO)N(Cc1cccc(Cl)c1)CC31CN(C(C)=O)C1	-89*	8	nt
COc1ccc(NC(=O)N[C@H]2CC[C@@H](CC(=O)NCc3ccccn3)O[C@@H]2CO)cc1	-5	nt	12
COc1ccc(C#Cc2ccc3c(c2)O[C@H](CN(C)S(=O)(=O)c2ccccc2F)[C@@H](C)CN([C@H](C)CO)S3(=O)=O)cc1	-87*	3	nt
CC(C)NC(=O)N1C[C@@H]2[C@H](c3ccccc31)[C@H](CO)N2Cc1ccccc1	0	2	45
C[C@@H]1CN([C@H](C)CO)C(=O)Cc2cc(NC(=O)CCCCCC(=O)Nc3ccccc3N)ccc2O[C@H]1CN(C)Cc1ccccc1	-53	-12	21
COc1ccc(NC(=O)N(C)C[C@@H]2OCCCC[C@H](C)Oc3ccc(NS(=O)(=O)c4ccc(F)cc4)cc3C(=O)N([C@H](C)CO)C[C@H]2C)cc1	-25	-1	nt
CO[C@@H]1CN(C)C(=O)c2ccc(NC(=O)c3ccccc3)cc2OC[C@H](C)NC[C@@H]1C	25	nt	nt
C[C@H]1CN([C@@H](C)CO)C(=O)c2cccc(NC(=O)c3nc4ccccc4s3)c2O[C@@H]1CN(C)Cc1ccccc1	-61	11	77
COc1ccc2c3c(n(C)c2c1)[C@@H](CO)N(Cc1ccc(F)cc1)CC31CCN(CC2CC2)CC1	-86*	0	nt
C[C@H](CO)N1C[C@H](C)[C@H](CN(C)S(C)(=O)=O)Oc2ncc(-c3ccccc3)cc2C1=O	20	-5	-1
COc1cccc(S(=O)(=O)Nc2ccc3c(c2)[C@H]2C[C@H](CC(=O)NCc4cccc(F)c4)O[C@H](CO)[C@H]2O3)c1	-32	-5	58
COCC(=O)Nc1ccc2c(c1)[C@H]1C[C@H](CC(=O)NCC3CC3)O[C@H](CO)[C@H]1O2	14	1	-10
CN1c2ccc(-c3ccccc3)cc2[C@H]2[C@H](CCN2C(=O)c2ccc(F)cc2)[C@H]1CO	-7	-7	89
CO[C@@H]1CN(C)C(=O)c2cc(NC(=O)Nc3cc(F)ccc3F)ccc2OC[C@H](C)NC[C@@H]1C	-48	nt	35
CCCN1C[C@@H](C)[C@H](OC)CN(C)C(=O)c2ccc(NC(=O)Nc3c(C)noc3C)cc2OC[C@H]1C	-44	0	12
SMILES	Pf Dd2 inh	C diff HTS	T cruzi growth
C[C@H]1CN([C@@H](C)CO)C(=O)c2c(c3ccccc3n2C)-c2ccccc2CO[C@@H]1CN(C)Cc1ccc(C(F)(F)F)cc1	-58	37	nt
C[C@H](CO)N1C[C@H](C)[C@H](CN(C)S(=O)(=O)c2cn(C)cn2)Oc2cc(C#Cc3ccc(F)cc3)ccc2S1(=O)=O	-57	3	117
COc1ccc(-c2ccc3n(c2=O)C[C@@H]2[C@@H](CO)[C@H](C(=O)N4CCN(C)CC4)N[C@H]32)cc1	-20	1	45
C/C=C/c1ccc(C2[C@@H]3CN(Cc4ccc5c(c4)OCO5)C[C@H]2N3)cc1 (some centres undefined)	-94*!	2	nt
C[C@H]1CN([C@@H](C)CO)C(=O)c2cccc(NC(=O)C3CCOCC3)c2O[C@@H]1CN(C)S(=O)(=O)c1cccs1	12	0	97
COc1cccc(C#Cc2ccc3c(c2)O[C@H](CN(C)C(=O)c2ccccn2)[C@H](C)CN([C@@H](C)CO)S3(=O)=O)c1	-71	2	116*
CN1c2ccc(Br)cc2[C@@H]2[C@@H](CCN2S(=O)(=O)c2ccccc2)[C@@H]1CO	40	22	54
O=C(C[C@H]1CC[C@@H](NS(=O)(=O)c2ccc(F)cc2)[C@@H](CO)O1)NC1CCCCC1	16	2	nt
C[C@H]1CN([C@@H](C)CO)C(=O)c2cccc(NC(=O)CCCCCC(=O)Nc3ccccc3N)c2O[C@@H]1CN(C)Cc1ccc(Cl)c(Cl)c1	-92*	2	nt
C[C@@H]1CN([C@H](C)CO)C(=O)c2cccc(NC(=O)Nc3ccc(C(F)(F)F)cc3)c2O[C@@H]1CN(C)C(=O)Nc1cccc2ccccc12	-43	-8	93
CC(=O)N[C@@H]1CC[C@H](CCNC(=O)Nc2ccc(C(F)(F)F)cc2)O[C@H]1CO	0	-94*	11
C[C@@H]1CN([C@@H](C)CO)C(=O)c2cccc(NC(=O)c3nc4ccccc4s3)c2O[C@@H]1CN(C)C(=O)Nc1cccc2ccccc12	-88*	nt	41
Cc1ccc(S(=O)(=O)Nc2ccc3c(c2)C(=O)N([C@@H](C)CO)C[C@H](C)[C@@H](CN(C)C(=O)Nc2ccc(C(F)(F)F)cc2)OCCCC[C@@H](C)O3)cc1	-79	-1	91
C[C@@H]1CCCCO[C@@H](CN(C)Cc2ccncc2)[C@@H](C)CN([C@H](C)CO)C(=O)c2cc(NC(=O)CCC(F)(F)F)ccc2O1	8	-1	-26
COc1ccc(NC(=O)N(C)C[C@H]2OCCCC[C@H](C)Oc3ccc(NC(=O)Nc4cccc5ccccc45)cc3C(=O)N([C@@H](C)CO)C[C@H]2C)cc1	-85*	2	-16
CO[C@@H]1CN(C)C(=O)c2ccc(NC(=O)c3ccc4c(c3)OCO4)cc2OC[C@@H](C)N(Cc2ccc3c(c2)OCO3)C[C@H]1C	-85*	5	92
CO[C@@H]1CN(C)C(=O)c2ccc(NC(=O)NC(C)C)cc2OC[C@@H](C)N(Cc2ccccc2)C[C@H]1C	-85*	-8	nt
O=C(C[C@@H]1CC[C@@H]2[C@H](COC[C@H](O)CN2Cc2ccccc2)O1)NCCc1ccccc1	6	11	47
